# Assay results: PubChem BioAssay (Tox21)
# Results filed as inconclusive are left out. Where a call stands in place of a potency, no number is given. Unmarked numbers belong to inactive results. Activity calls are given as the source filed them. The call rests on the fitted dose curve; in most records, active means well fitted curve in the direction sought with a large enough effect in the repeat runs; inconclusive means weak or mixed curves; inactive means no such curve, though single readings can be large; an effect the other way counts as inactive or inconclusive.
# How the values were obtained:
# [1] = molecular target: Cytochrome P450 2C19 (Homo sapiens) (UniProt P33261); test: Cytochrome P450 Family 2 Subfamily C Member 19 (CYP2C19) small molecule antagonists: luciferase reporter qHTS assay (AID 1671197); further: nearly all actives have a fitted effect of over 65% in size; further: potency means the concentration at half of the fitted maximal effect; on activity change, negative = inhibition: series mostly up to about 120 µM
# Chain of Cytochrome P450 2C19 (Homo sapiens) (P33261 whole entry, looked up): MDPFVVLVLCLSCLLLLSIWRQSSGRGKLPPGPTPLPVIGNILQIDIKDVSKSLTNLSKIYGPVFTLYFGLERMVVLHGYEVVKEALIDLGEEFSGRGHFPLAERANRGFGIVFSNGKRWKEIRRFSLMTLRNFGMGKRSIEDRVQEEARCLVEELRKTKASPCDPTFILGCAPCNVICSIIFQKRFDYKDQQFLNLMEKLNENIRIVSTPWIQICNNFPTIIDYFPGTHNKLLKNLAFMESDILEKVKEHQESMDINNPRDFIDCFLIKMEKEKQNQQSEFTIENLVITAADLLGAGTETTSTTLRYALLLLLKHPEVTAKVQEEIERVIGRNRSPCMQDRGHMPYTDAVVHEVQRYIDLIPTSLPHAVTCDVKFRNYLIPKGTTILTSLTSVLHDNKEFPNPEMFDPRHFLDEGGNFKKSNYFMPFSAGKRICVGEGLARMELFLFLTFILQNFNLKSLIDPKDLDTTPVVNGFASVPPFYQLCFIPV
# Outline: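 Luminescent readout of CYP2C19 activity: luciferin product detected 20 min after adding detection reagent. Before that, compound and enzyme-substrate mix preincubated 10 min at room temperature; NADPH-regenerating system started a 1 h, 37C reaction. Ketoconazole as positive control.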
# [2] = molecular target: Cytochrome P450 2C9 (Homo sapiens) (UniProt P11712); test: Cytochrome P450 Family 2 Subfamily C Member 9 (CYP2C9) small molecule antagonists: luciferase reporter qHTS assay (AID 1671198); further: nearly all actives have a fitted effect of over 50% in size; further: potency means the concentration at half of the fitted maximal effect; on activity change, negative = inhibition: series mostly up to about 120 µM
# Chain of Cytochrome P450 2C9 (Homo sapiens) (P11712 whole entry, looked up): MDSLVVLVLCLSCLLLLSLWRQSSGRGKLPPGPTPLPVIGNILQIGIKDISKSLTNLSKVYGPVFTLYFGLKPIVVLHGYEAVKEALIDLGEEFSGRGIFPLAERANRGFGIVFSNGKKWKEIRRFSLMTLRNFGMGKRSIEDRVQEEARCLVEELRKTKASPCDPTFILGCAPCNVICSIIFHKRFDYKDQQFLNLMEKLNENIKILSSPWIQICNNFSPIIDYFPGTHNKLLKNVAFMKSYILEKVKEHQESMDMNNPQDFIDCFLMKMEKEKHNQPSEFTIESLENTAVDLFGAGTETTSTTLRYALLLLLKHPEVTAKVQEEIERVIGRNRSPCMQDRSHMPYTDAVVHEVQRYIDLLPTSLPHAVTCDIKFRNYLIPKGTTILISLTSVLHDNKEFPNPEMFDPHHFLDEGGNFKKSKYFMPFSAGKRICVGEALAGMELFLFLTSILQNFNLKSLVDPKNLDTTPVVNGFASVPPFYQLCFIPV
# Outline: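 P450-Glo proluciferin substrate with CYP2C9 enzyme; 10 min RT preincubation, then NADPH regeneration 1 h at 37C; luciferin detection reagent 20 min RT, luminescence in relative luminescence units.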
# [3] = molecular target: Cytochrome P450 1A2 (Homo sapiens) (UniProt P05177); test: Cytochrome P450 Family 1 Subfamily A Member 2 (CYP1A2) small molecule antagonists: luciferase reporter qHTS assay (AID 1671199); further: nearly all actives have a fitted effect of over 50% in size; further: potency means the concentration at half of the fitted maximal effect; on activity change, negative = inhibition: series mostly up to about 120 µM
# Chain of Cytochrome P450 1A2 (Homo sapiens) (P05177 whole entry, looked up): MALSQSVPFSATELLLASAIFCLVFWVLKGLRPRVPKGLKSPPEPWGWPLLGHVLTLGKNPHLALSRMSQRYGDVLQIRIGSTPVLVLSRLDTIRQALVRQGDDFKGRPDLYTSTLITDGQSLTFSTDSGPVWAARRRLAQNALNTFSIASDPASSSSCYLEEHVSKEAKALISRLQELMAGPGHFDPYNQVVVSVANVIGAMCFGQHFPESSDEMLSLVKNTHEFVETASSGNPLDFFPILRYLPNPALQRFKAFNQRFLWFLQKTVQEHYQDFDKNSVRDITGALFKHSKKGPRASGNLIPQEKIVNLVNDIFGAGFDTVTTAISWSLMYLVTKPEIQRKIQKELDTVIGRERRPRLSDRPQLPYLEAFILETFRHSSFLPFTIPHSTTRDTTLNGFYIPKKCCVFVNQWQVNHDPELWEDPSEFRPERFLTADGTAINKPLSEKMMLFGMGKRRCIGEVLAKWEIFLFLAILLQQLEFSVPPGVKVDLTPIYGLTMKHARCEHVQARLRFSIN
# Outline: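 Signal from luciferin formed by CYP1A2 from a proluciferin substrate is read as luminescence, expressed in relative luminescence units. Compounds sit with enzyme 10 min, NADPH-driven reaction runs 1 h, all at room temperature.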
# [4] = molecular target: Voltage-gated inwardly rectifying potassium channel KCNH2 (Homo sapiens) (UniProt Q12809); test: Human Ether-a-go-go-Related Gene (hERG) channel small molecule antagonists: fluorescence cell-based qHTS assay (AID 1671200);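 further: hERG-expressing U2OS cells given a thallium stimulus after FluxOR II dye loading; series mostly up to about 77 µM; nearly all actives have a fitted effect of over 50% in size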
# Chain of Voltage-gated inwardly rectifying potassium channel KCNH2 (Homo sapiens) (Q12809 whole entry, looked up): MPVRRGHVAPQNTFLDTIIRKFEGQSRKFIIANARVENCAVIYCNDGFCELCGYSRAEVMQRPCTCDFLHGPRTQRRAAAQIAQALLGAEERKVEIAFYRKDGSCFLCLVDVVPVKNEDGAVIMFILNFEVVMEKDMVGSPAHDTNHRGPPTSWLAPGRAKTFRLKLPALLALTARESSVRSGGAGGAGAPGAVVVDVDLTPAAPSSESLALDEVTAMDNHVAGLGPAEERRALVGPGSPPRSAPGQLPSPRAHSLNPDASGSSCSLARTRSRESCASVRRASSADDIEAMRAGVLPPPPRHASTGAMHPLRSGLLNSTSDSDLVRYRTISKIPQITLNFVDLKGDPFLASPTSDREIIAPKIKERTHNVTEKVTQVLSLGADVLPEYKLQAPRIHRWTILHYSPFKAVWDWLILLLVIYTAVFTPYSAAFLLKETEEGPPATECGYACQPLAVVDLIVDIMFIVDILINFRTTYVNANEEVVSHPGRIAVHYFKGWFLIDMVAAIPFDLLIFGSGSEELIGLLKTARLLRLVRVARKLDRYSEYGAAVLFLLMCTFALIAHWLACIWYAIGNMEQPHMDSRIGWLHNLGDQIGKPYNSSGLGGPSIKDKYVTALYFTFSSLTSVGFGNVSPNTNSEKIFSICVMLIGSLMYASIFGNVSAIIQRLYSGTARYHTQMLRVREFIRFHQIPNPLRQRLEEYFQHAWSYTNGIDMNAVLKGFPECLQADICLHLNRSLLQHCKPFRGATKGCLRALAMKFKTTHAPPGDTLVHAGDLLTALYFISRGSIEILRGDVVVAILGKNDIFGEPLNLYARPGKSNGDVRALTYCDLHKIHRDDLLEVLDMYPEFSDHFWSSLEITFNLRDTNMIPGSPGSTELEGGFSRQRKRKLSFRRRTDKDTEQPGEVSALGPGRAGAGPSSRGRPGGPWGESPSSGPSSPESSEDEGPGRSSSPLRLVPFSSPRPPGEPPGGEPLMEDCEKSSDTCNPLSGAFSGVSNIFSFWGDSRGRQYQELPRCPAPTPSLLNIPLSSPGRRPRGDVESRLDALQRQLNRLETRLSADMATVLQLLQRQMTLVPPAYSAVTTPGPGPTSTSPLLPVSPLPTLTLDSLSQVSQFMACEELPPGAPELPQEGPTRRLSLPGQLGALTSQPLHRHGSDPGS
# Outline: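 hERG-U2OS cells plated overnight at 37 C, loaded with FluxOR II dye 1 h at RT in dark; after 10 min, thallium stimulus added. Fluorescence (480/540 nm) read kinetically for 2 min at 1 s intervals.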
# [5] = molecular target: Cytochrome P450 3A4 (Homo sapiens) (UniProt P08684); test: Cytochrome P450 Family 3 Subfamily A Member 4 (CYP3A4) small molecule antagonists: luciferase reporter qHTS assay (AID 1671201); further: nearly all actives have a fitted effect of over 50% in size; further: potency means the concentration at half of the fitted maximal effect; on activity change, negative = inhibition: series mostly up to about 120 µM
# Chain of Cytochrome P450 3A4 (Homo sapiens) (P08684 whole entry, looked up): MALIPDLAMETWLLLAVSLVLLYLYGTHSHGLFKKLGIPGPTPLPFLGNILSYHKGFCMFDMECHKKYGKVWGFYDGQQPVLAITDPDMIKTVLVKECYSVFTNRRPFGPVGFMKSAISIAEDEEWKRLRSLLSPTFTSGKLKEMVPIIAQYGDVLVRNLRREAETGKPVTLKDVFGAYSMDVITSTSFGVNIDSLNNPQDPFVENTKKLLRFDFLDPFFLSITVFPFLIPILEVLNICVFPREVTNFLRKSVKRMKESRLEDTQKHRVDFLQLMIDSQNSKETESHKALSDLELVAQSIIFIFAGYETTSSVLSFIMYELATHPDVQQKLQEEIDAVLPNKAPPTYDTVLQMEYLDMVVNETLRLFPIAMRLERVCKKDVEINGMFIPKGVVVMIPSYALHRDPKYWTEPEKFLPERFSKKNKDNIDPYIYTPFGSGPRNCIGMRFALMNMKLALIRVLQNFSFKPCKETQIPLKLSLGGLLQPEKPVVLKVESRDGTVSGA
# Outline: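 P450-Glo CYP3A4 luminescent assay: compounds preincubated 10 min at room temperature with enzyme and proluciferin substrate, NADPH regeneration added, 1 h room-temperature reaction, stopped with luciferin detection reagent; luminescence read after 20 min. Ketoconazole positive control.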
# [6] = molecular target: Cytochrome P450 2D6 (Homo sapiens) (UniProt P10635); test: Cytochrome P450 Family 2 Subfamily D Member 6 (CYP2D6) small molecule antagonists: luciferase reporter qHTS assay (AID 1671196); further: nearly all actives have a fitted effect of over 50% in size; further: potency means the concentration at half of the fitted maximal effect; on activity change, negative = inhibition: series mostly up to about 120 µM
# Chain of Cytochrome P450 2D6 (Homo sapiens) (P10635 whole entry, looked up): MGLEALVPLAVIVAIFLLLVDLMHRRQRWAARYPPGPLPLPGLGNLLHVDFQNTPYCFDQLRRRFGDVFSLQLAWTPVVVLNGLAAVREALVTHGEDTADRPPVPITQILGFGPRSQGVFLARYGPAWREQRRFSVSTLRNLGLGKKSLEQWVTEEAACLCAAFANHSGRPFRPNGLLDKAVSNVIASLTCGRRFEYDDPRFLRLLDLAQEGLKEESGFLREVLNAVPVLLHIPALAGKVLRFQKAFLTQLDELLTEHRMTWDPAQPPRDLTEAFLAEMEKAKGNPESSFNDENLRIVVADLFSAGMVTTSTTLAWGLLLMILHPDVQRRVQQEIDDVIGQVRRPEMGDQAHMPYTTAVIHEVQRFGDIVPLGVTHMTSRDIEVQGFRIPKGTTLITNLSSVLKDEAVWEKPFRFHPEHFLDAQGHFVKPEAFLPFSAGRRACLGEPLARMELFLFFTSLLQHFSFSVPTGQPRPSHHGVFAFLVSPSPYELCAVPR
# Outline: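 Inhibition of CYP2D6 was gauged by loss of luminescence, since light produced tracks the luciferin generated from a proluciferin substrate. A 10 min room-temperature preincubation preceded 1 h NADPH-supported turnover.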
smiles,measurement,setting,value
CC(C)OC(=O)CCCCC(=O)OC(C)C,Potency,[1],inactive
same,Potency,[2],inactive
same,Potency,[3],inactive
same,Potency,[4],inactive
same,Potency,[5],inactive
OC[C@H](Cc1cccc(O)c1)[C@H](CO)Cc1cccc(O)c1,Potency,[1],32.5 µM (active)
same,Potency,[2],23 µM (active)
same,Potency,[5],18.3 µM (active)
CCCCCCCCC1CCC(=O)O1 (centres undefined),Potency,[1],56.4 µM (active)
same,Potency,[2],71 µM (active)
same,Potency,[4],inactive
same,Potency,[5],inactive
CCOC(=O)CC(=O)c1ccccc1,Potency,[1],39.9 µM (active)
same,Potency,[2],35.6 µM (active)
same,Potency,[3],28.3 µM (active)
same,Potency,[4],inactive
same,Potency,[5],inactive
O=C1c2cccc3c2[C@H](CCC3)CN1[C@@H]1CN2CCC1CC2,Potency,[1],inactive
same,Potency,[2],inactive
same,Potency,[3],inactive
O=C1c2ccccc2C(=O)N1CCl,Potency,[1],inactive
same,Potency,[2],inactive
same,Potency,[4],inactive
same,Potency,[5],inactive
CCN1CCc2nc(N)oc2CC1,Potency,[1],inactive
same,Potency,[2],inactive
same,Potency,[4],inactive
same,Potency,[5],inactive
CCOC(=O)c1ncn2c1CN(C)C(=O)c1cc(F)ccc1-2,Potency,[6],inactive
same,Potency,[3],inactive
same,Potency,[4],inactive
same,Potency,[5],inactive
O=C(NCCN1CCOCC1)c1ccc(Cl)cc1,Potency,[1],34.7 µM (active)
same,Potency,[2],inactive
same,Potency,[3],inactive
same,Potency,[4],inactive
same,Potency,[5],inactive
COCCOCCOCCOCCO,Potency,[1],inactive
same,Potency,[2],inactive
same,Potency,[4],inactive
same,Potency,[5],inactive
CCOCCOCCOCC,Potency,[1],inactive
same,Potency,[2],inactive
same,Potency,[3],inactive
same,Potency,[4],inactive
same,Potency,[5],inactive
CCCCCCN,Potency,[1],inactive
same,Potency,[2],inactive
same,Potency,[3],inactive
same,Potency,[4],inactive
same,Potency,[5],inactive
CC(C)(C)c1n[nH]c(=S)n(N)c1=O,Potency,[6],inactive
same,Potency,[4],inactive
same,Potency,[5],inactive
Nc1ccc([N+](=O)[O-])c(N)c1,Potency,[6],7.76 µM (active)
same,Potency,[4],inactive
same,Potency,[5],inactive
Cc1c(I)c(=O)n(-c2ccccc2)n1C,Potency,[6],inactive
same,Potency,[3],inactive
same,Potency,[4],inactive
same,Potency,[5],inactive
O=C(O)c1cc(Cl)cc([N+](=O)[O-])c1Cl,Potency,[1],inactive
same,Potency,[2],71 µM (active)
same,Potency,[3],39.9 µM (active)
same,Potency,[4],inactive
same,Potency,[5],inactive
O=C(OCC1(COC(=O)c2cccnc2)CCCC(COC(=O)c2cccnc2)(COC(=O)c2cccnc2)C1O)c1cccnc1,Potency,[1],38.9 µM (active)
same,Potency,[2],12.3 µM (active)
same,Potency,[3],inactive
same,Potency,[4],inactive
O=C(CS(=O)Cc1ccco1)NC/C=C\COc1cc(CN2CCCCC2)ccn1 (centres undefined),Potency,[1],inactive
same,Potency,[2],inactive
same,Potency,[3],inactive
same,Potency,[4],inactive
same,Potency,[5],inactive
O=C1CCCC(=O)O1,Potency,[1],inactive
same,Potency,[2],12.6 µM (active)
same,Potency,[3],inactive
same,Potency,[4],inactive
same,Potency,[5],inactive
COc1ccc(OC)c(Cl)c1,Potency,[1],inactive
same,Potency,[2],inactive
same,Potency,[4],inactive
same,Potency,[5],inactive
C=C(C)C(=O)OCC(C)(C)COC(=O)C(=C)C,Potency,[1],inactive
same,Potency,[2],inactive
same,Potency,[3],inactive
same,Potency,[5],inactive
CC(=O)/C=C/C1C(C)=CCC(C)C1(C)C (centres undefined),Potency,[6],inactive
same,Potency,[4],inactive
same,Potency,[5],25.2 µM (active)
COC(=O)CCc1ccc(OCC(O)CNC(C)C)cc1 (centres undefined),Potency,[1],inactive
same,Potency,[2],inactive
same,Potency,[3],inactive
same,Potency,[4],inactive
same,Potency,[5],inactive
O=S(=O)(O)CCN1CCN(CCO)CC1,Potency,[1],inactive
same,Potency,[2],inactive
same,Potency,[3],inactive
same,Potency,[4],inactive
same,Potency,[5],inactive
C[C@@H](O)[C@H]1C(=O)N2C(C(=O)O)=C(SCCN=CN)C[C@H]12,Potency,[6],inactive
same,Potency,[4],inactive
same,Potency,[5],inactive
CC(C)CC(C)CC(C)CC(C)COC(=O)c1ccccc1C(=O)OCC(C)CC(C)CC(C)CC(C)C (centres undefined),Potency,[1],65.9 µM (active)
same,Potency,[2],58.7 µM (active)
same,Potency,[3],65.9 µM (active)
same,Potency,[4],inactive
CC(C)C(=O)OCCc1ccccc1,Potency,[6],inactive
same,Potency,[3],inactive
same,Potency,[4],inactive
same,Potency,[5],inactive
CC(=O)NCc1c(I)c(NC(C)=O)c(I)c(C(=O)O)c1I,Potency,[2],inactive
same,Potency,[3],inactive
same,Potency,[4],inactive
same,Potency,[5],inactive
CC(C)NCC(O)COc1cccc2[nH]ccc12 (centres undefined),Potency,[4],inactive
NCCN1CCOCC1,Potency,[4],inactive
NC(CO)C(=O)NNCc1ccc(O)c(O)c1O (centres undefined),Potency,[3],inactive
COCCOC(=O)C1=C(C)NC(C)=C(C(=O)OC(C)C)C1c1cccc([N+](=O)[O-])c1 (centres undefined),Potency,[4],inactive
CC(C)(C)c1nnc(NS(=O)(=O)c2ccc(N)cc2)s1,Potency,[1],inactive
same,Potency,[4],inactive
same,Potency,[5],inactive
Nc1ncnc(Nc2ccccc2)n1,Potency,[2],inactive
same,Potency,[5],inactive
O=C(NCCc1c[nH]c2ccccc12)c1cccnc1,Potency,[1],7.76 µM (active)
same,Potency,[3],12.9 µM (active)
same,Potency,[4],inactive
CCCCN,Potency,[4],inactive
same,Potency,[5],inactive
CC(=O)OC(C)OC(=O)C(C)c1ccc(-c2ccccc2)c(F)c1 (centres undefined),Potency,[2],3.47 µM (active)
same,Potency,[3],8.71 µM (active)
same,Potency,[4],inactive
same,Potency,[5],inactive
N[C@@H](CCC(=O)N[C@@H](CS)C(=O)NCC(=O)O)C(=O)O,"activity change, negative = inhibition",[4],7.2% [at 15.8 µM]
CCCCNc1ccc(C(=O)OCCN(C)C)cc1,Potency,[4],inactive
Cc1ccc(C=O)cc1C,Potency,[3],35.6 µM (active)
same,Potency,[4],inactive
same,Potency,[5],inactive
Cc1ccccc1OCC(O)CO (centres undefined),Potency,[3],27.5 µM (active)
same,Potency,[4],inactive
same,Potency,[5],inactive
CCN(C)C(=O)Oc1cccc([C@H](C)N(C)C)c1,Potency,[1],inactive
same,Potency,[3],inactive
same,Potency,[4],inactive
same,Potency,[5],inactive
O=S(=O)(O)c1cc(O)c2ccc(Nc3ccccc3)cc2c1,Potency,[2],39.9 µM (active)
same,Potency,[3],inactive
same,Potency,[4],inactive
same,Potency,[5],inactive
CCO[Si](CCCS)(OCC)OCC,Potency,[1],35.6 µM (active)
same,Potency,[3],inactive
same,Potency,[4],inactive
same,Potency,[5],35.6 µM (active)
Cc1cccc2nccnc12,Potency,[4],inactive
NNc1nnc(NN)c2ccccc12,Potency,[2],34.7 µM (active)
same,Potency,[3],36.3 µM (active)
CC(C)(C)OC(=O)c1ccc(O)cc1,Potency,[1],63.3 µM (active)
same,Potency,[3],31.7 µM (active)
same,Potency,[4],inactive
same,Potency,[5],inactive
CCC(C)NC(N)=O (centres undefined),Potency,[2],inactive
same,Potency,[3],inactive
same,Potency,[4],inactive
same,Potency,[5],inactive
Oc1cn2c(n1)Nc1ccc(Cl)c(Cl)c1C2,"activity change, negative = inhibition",[1],3% [at 23.6 µM]
same,Potency,[3],2.81 µM (active)
same,"activity change, negative = inhibition",[4],-1.03% [at 15.8 µM]
same,"activity change, negative = inhibition",[5],40.9% [at 23.6 µM]
Cc1ccsc1/C=C/C1=NCCCN1C,Potency,[1],inactive
same,Potency,[5],inactive
C[C@H](N)[C@H](O)c1cccc(O)c1,Potency,[1],inactive
same,Potency,[5],inactive
CCCCCCCCCC(C)=O,Potency,[2],inactive
same,Potency,[5],inactive
O=C(NCC(O)CO)c1c(I)c(C(=O)NCC(O)CO)c(I)c(N(CCO)C(=O)CO)c1I (centres undefined),Potency,[4],inactive
O=P(O)(O)OP(=O)(O)O,Potency,[4],inactive
COC(=O)CCCCCCCC(=O)OC,Potency,[2],inactive
same,Potency,[4],inactive
same,Potency,[5],inactive
C#CC(C)N(C)C(=O)Nc1ccc(Cl)cc1 (centres undefined),Potency,[2],4.47 µM (active)
same,Potency,[3],3.99 µM (active)
same,Potency,[4],inactive
same,Potency,[5],inactive
N[C@@H](COP(=O)(O)O)C(=O)O,"activity change, negative = inhibition",[1],14.8% [at 23.6 µM]
same,Potency,[3],inactive
same,"activity change, negative = inhibition",[4],2.29% [at 15.8 µM]
same,"activity change, negative = inhibition",[5],2.53% [at 23.6 µM]
CCCC/C=C/C=C\C=O,Potency,[2],inactive
same,Potency,[3],inactive
same,Potency,[5],39.9 µM (active)
Nc1cccc(O)c1,Potency,[2],25.9 µM (active)
CCOC(=O)/C=C/c1ccccc1,Potency,[1],71 µM (active)
same,Potency,[3],35.6 µM (active)
same,Potency,[4],inactive
same,Potency,[5],inactive
O=C(O)c1cc(Br)c(O)c(Br)c1,Potency,[2],71 µM (active)
same,Potency,[3],39.9 µM (active)
same,Potency,[4],inactive
same,Potency,[5],inactive
Nc1nnc(-c2cccc(Cl)c2Cl)c(N)n1,Potency,[2],inactive
same,Potency,[3],inactive
Cc1cc(NC(=O)C2=C(O)c3ccccc3S(=O)(=O)N2C)no1,Potency,[4],inactive
CC1=C(C(=O)O)N2C(=O)[C@@H](NC(=O)[C@H](N)c3ccc(O)cc3)[C@H]2SC1,Potency,[4],inactive
